Consider 108 sequences from PubChem BioAssay AID1508600 (Functional Genomics Laboratory (NCATS/FGL), 2020).

About 3,700 (7%) of roughly 53,000 sequences were called active. Shown is part of a subset that was picked to be rich in actives. A number with no mark means an inactive call.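 How the source made its calls: active means gene knockdowns whose robust z-score for IL-1 alpha signal is at least 2 or at most -2, so actives lie on both sides; inactive means the rest.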

This assay is described as follows: Components of the Cytosolic LPS Sensing Pathway: Gene Identification via Genome-wide siRNA Screen.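 Further: robust z of the log signal after scaling to non-targeting control siRNA wells of the plate.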 The conditions noted are these: RAW264.7 macrophages, IL-1a HTRF, actives lie on both sides, screened at 100 nM (by protocol), cells primed 5 h with Pam3CSK4 first. In outline: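 Three distinct siRNAs per gene were tested singly at 100 nM in RAW264.7 macrophages. Following Pam3CSK4 priming and 24 hour LipidA transfection, IL-1a secretion was read by HTRF.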
As for CCGGGAUGGAGAAUAAGCUTT against Fgfbp3, the z-score was -0.264.
The same measure for GGUCGUUCAGAAGCACCAGTT against Aldh16a1: -1.31; for GGAAGAGGGCAAAAAUGGCTT against Sgms2: -0.441.
With CCCGUCAAUACCACUUACCTT against Sidt2, the z-score was 2.19 (active).
As for GGACUUGGGUCAUUGUGAGTT against Grpel1, the z-score is -0.93.
For CGUAAGUGGACGACGGUUCTT against Kcnd3, the z-score was 0.106.
To GGUGAUAAUUAAUGUCUUGTT against Naip1 belongs 2.08 (active); to GCUCCUAAUGGAAAGAACGTT against Pla2g4d, 0.0914; to GCCACUGUCACUUUUGUACTT against Arl11, -1.08.
The same measure for GAGAGGGCAUAAUGGUUUUTT against H3c3: 4.58 (active); for GGGAAUGGAAGAAUAUUCUTT against Dppa2: 1.61.
The same measure for CCAACUGUGAUCAGUGAGCTT against Shank3: -0.387; for CCAUGACUACAACACAUACTT against Ndufv3: -3.07 (active).
GGAGCCUUUAAUCUCAUUATT against Wbp1: the z-score is -0.463.
The same measure for GGGCUGUGAGCUCUGUUCATT against Rspo1: 0.188.
The same measure for UUCCCACUCUGACUAUUUUTT against Olfr970: -0.0332; for GGGUUCUGCAUGUUGAUUCTT against Chm: -0.853.
Take CCCUCAUUGUAACCUUAACTT against Olfr792: the z-score was -2.27 (active).
To CGCAGACAAGAAAUGAAGGTT against Hnf4aos belongs -1.98; to GGAUUAAACCUUUUAACCGTT against Emilin3, -0.251; to GGAAAUCUAAAAGUCCUCCTT against Il17re, 0.2.
The same measure for GCUAGAGGAUGGCUGAGCUTT against Poll: -0.581; for “CGGGCUCUUGUAGAUUUCATT against Ccdc86”: 3.22 (active).
In the case of CGGUGUACGAGUUAGAGAATT against Crybb3, the z-score is 1.75.
The same measure for GGAACUGUGAGACUUUUAGTT against Rabgap1: 0.532; for CGCCACUGCUUUGAUUACUTT against Coa5: -1.51.
To CCGUGCCAAACUUCUUACUTT against 2610528J11Rik belongs -0.1.
To GGAAAAAUGACUGAUCUCUTT against Unc5c belongs -0.0354.
With GGACCAAGCCACCAAAACUTT against Vmn1r78, the z-score was -2.28 (active).
The same measure for GCUGGAUUUGGACUCUUAGTT against Vmn1r16: 1.1.
As for CGGAUUAUUGGUUAGAAAUTT against C230013L11Rik, the z-score is 1.26.
For the sequence GGCCAAUCCACGAAAGCAUTT against Strip1, the z-score is -0.958.
“GGUAGUGAAUGAACUCUUUTT against Bcl2l1”: the z-score was -1.41.
As for GGAGACUCCAUACCAGUGUTT against Zfp329, the z-score is 1.78.
The same measure for GGUUUUAGGACACCUGGUUTT against Gys1: 2.13 (active); for CCUUACCAAUGUUCAUUUATT against Skint7: -0.32; for GCUAGGUGGGCAACUGUAUTT against Lpar3: 2.12 (active).
The same measure for GGGACUUUGGGCUAAAUAGTT against Tspan1: -1.32; for GGUGGUAAAUAAUUAAGGATT against Clec14a: 0.623; for GCUCAUAAUUUUGACAGCUTT against Cyp51: 0.168.
“CCUGCAUACGAAGUACAUATT against Bsg”: the z-score was 2.75 (active).
The same measure for GGUGAGGUUCAAACAUUCUTT against Sdf2: 0.0627.
The same measure for GCGGCUCAAACUCAUUUUGTT against Gm4841: 1.21; for GGCUCUGUGCAGACAUUUCTT against Pop5: -1.51.
The same measure for CGUACUUCAGCGAUUUAAATT against Exoc2: 0.555; for GCUUCGACACUUUAUUUCUTT against Cnp: 0.26; for GGAGCUAAAUGGCUCUGAUTT against Boc: 2.98 (active).
Take GGAAUCAGCUAAUGAUUUCTT against Tyw1: the z-score was 0.819.
The same measure for GGAAUUUUUAGGAAUGGUGTT against Slc35f2: -1.38; for GCCUGAGAUCGUGAACACUTT against Ccdc159: -0.0179; for CGAGAAAGUAUUGACCGAGTT against Anxa5: -0.524.
To GGGUAUGACCGGUAUUACATT against Atp5j2 belongs 0.213; to GGACCUGAACACAGCUACUTT against Stoml1, 1.04.
To CCUCAGGUUAUUGAAUAUUTT against Rapgef6 belongs 0.502; to GGACUCAAUAAGAACCUCGTT against Papss1, -1.25; to GCAGCAGGAAGGAUCAUUCTT against Ly6h, -0.0488.
CCUAAAAGCAGGCCAAAAUTT against Dhx29: the z-score is -1.26.
Regarding GCAUCAGGCCCGUUCAGAATT against Ddx4, the z-score is 3.23 (active).
The same measure for GGAGAAGUAGAUGUAUAUGTT against Prkar1b: -1.4.
To GCGGAUUGUCUUCCUAGACTT against Smg9 belongs -1.14; to GGAUCUAGGAGCUGAUUAUTT against Mecr, -1.18; to GGAAAGAAGAAGAGUCUAATT against Nucb2, 0.994.
To GGCCAAGCUAUAAGAAAUGTT against Cntnap2 belongs 0.201; to GCUACACCCUCUGUGAGUUTT against Csrnp2, -2.07 (active); to GGAUCUACAUUGCUAAAGUTT against Dbil5, 0.0731.
With GGCUGCUUAACCUUGAUAATT against Lrrd1, the z-score is 0.529.
As to GGUCUCCAUCACAUUCAAGTT against BC024139, the z-score was 1.19.
To GGUAUUCUAUAAGCUCCUUTT against Dennd1a belongs -2.07 (active); to “GCGCAAAGUCGAAUCCAGUTT against Vgll1”, -0.156; to GGUGCAUGAAGAGUUAAAATT against Jade1, 1.5.
To CGUGAAGAUUGACGUGUUUTT against Pcyox1 belongs 1.06.
The same measure for GGAGUGAGUCCUGAAGCAATT against Ifna12: -0.372; for CCGUUUUCGCUUUGAGAAATT against Smarcad1: 4.47 (active); for GGAUGUGGUUCGAGUAUGGTT against Pou5f1: 1.79.
GGAGACAGUGGUAUUUUGATT against Birc5: the z-score was 0.468.
The same measure for GCCAUUUAUUGAAACUCGCTT against Becn1: -0.905.
With GGUCAAUAUCCUCGGACAUTT against Hsd17b13, the z-score was -0.386.
To GCAGUUGUCACUGGCAAGUTT against Aqp2 belongs 2.21 (active); to GGCAGCUGCUGACUUGAUGTT against Gng2, 0.133.
The same measure for CCCAGCAACUACUGGAAACTT against Tas2r139: -0.293; for GGAUUUGUUUUCAGAUGUGTT against Zfp329: -1.56.
Turning to GGCAAGAUGAAUUAAAAUGTT against Gcfc2, the z-score was -0.964.
The same measure for GGGUUUUUUUAGAGAGAUUTT against Susd3: -2.11 (active).
To GGUUUUUCAGUGACACAUGTT against Vmn1r192 belongs 2.26 (active); to CCGUAUUUGGACUGAGCAATT against Chic2, 0.63; to CCCGUUCGUGCAUGAGUUATT against Lpcat4, 0.532.
The same measure for GGAAAUGCGUCAAAAGACUTT against H2az1: 0.04.
With GGACAGCUACCUCAUCCAUTT against Lpcat3, the z-score was 2.08 (active).
To GGAUGGUUACUAUCAGACUTT against Exoc3 belongs 0.187; to GCUUCUUAUGAAAAGAUGCTT against Epc2, 0.463; to GGUUCUAAUUAGAGAAACATT against Tcte1, 0.461.
The same measure for CGAGCUAUCCACUUAAUCATT against Irak3: -0.859; for GGAUAGGAAGAAAAUGAAGTT against Slfn2: -2.83 (active); for GGUUACCAGAAAAUAACUATT against E130114P18Rik: 0.852.
The same measure for GGACAACGAUAGCUAACCUTT against Tmem63a: 0.453.
As to CCUUCCUACAACAAGUGUGTT against Galnt1, the z-score was 2.02 (active).
To GGAGAUCCAGGCAAUUUUUTT against Pink1 belongs 0.779; to CCUCAUGGAUGUUCGUAGATT against P2ry10, 0.452.
As for GGACCUAAAGAUAAUAAGUTT against Pex3, the z-score was -0.481.
The same measure for CCAUGCCCACUGGAUAGAUTT against Nat14: -1.21; for GCUCAUUCUCAAAGGCUUATT against Rdh12: 0.659.
The same measure for GGUGAAGUCUUACCUAUACTT against Aacs: -0.598; for GGGAAUGAGUCAGCUCUUUTT against Cd163: -0.667.
The same measure for GGCCCUCAAACAGUGCAAATT against Chchd10: 2.09 (active); for GGUCACCUUAACCGAGAAGTT against Phkg1: 0.19.
Take GGUAGCGAUGUUUUCUUAUTT against Nt5dc3: the z-score was 1.66.
To CCUUGGGACUGACUGUAAGTT against Ptrh2 belongs -0.887; to GGUUAACAUUUUCAGUCAUTT against Itga2, -0.986.
